The list is not random: actives were taken first. Their share in the collection is about 1.3%.
PriA SSB inh: inhibitors of Klebsiella pneumoniae PriA binding to SSB C-terminal tail, primary screen, biochemical, AlphaScreen. AlphaScreen SSBct-PriA binding, biotinylated peptide. inhibition, % at 33 µM. 430,000 tested, 0.6% active. AID 1272365, 2023; in the data active = inhibition mostly above about 37%, no sharp cut-off; inactive = mostly below about 20%;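 note: plate controls were negative control peptide for no effect and reference peptide for full effect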
VHR inh abs: VHR1 phosphatase inhibitors, primary screen, biochemical, absorbance, uHTS. Dual specificity protein phosphatase 3 (Homo sapiens), P51452. recombinant VHR phosphatase, pNPP absorbance. inhibition, % at 13.3 µM. 290,000 tested, 0.52% active. AID 1654, 2009; in the data active = inhibition above about 50%
Target sequence (P51452 whole entry, looked up): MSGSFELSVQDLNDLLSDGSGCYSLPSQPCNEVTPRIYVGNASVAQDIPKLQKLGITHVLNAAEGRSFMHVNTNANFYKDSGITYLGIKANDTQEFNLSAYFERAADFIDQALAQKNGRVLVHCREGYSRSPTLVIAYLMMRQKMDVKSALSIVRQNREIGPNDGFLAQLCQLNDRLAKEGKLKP
CCHF vOTU inh: CCHFV vOTU protease inhibitors, primary screen, biochemical, Pep-AMC substrate, fluorescence; 370,000 tested, 0.55% active; Crimean-Congo hemorrhagic fever virus L polyprotein viral ovarian tumor (vOTU) protease …; inhibition, % at 11.5 µM; in the data active = inhibition above about 30%; note: 0% = vehicle wells with enzyme and 100% = no enzyme wells
3CLpro inhibitor: SARS-CoV 3CLpro protease inhibitors, primary screen, biochemical, quenched FRET. Replicase polyprotein 1ab (Severe acute respiratory syndrome coronavirus), P0C6X7. recombinant SARS-CoV 3CLpro, quenched FRET peptide cleavage. inhibition, % at 6 µM. 290,000 tested, 0.14% active. AID 1706, 2009; in the data active = inhibition above about 12%
BH1578 lux ind: inducers of Vibrio cholerae quorum light production without autoinducers, primary screen, BH1578 luxS cqsA deficient, single point. V. cholerae BH1578 lux reporter, luminescence, 6 h. activation, % at 18.7 µM. 350,000 tested, 0.16% active; in the data active = activation mostly above about 9.7%, no sharp cut-off
TcdB GH inh: TcdB glycohydrolase inhibitors, primary screen, biochemical, single point, plate reader; Toxin B (Clostridioides difficile), P18177; TcdB glycohydrolase enzymatic assay; inhibition, % at 9.99 µM; 350,000 tested, 0.24% active; AID 652162, 2013; in the data active = inhibition above about 10%
* = called active by the depositor; i = inactive; . = no result given; ! = not active in a repeat.

SMILES	PriA SSB inh	VHR inh abs	CCHF vOTU inh	3CLpro inhibitor	BH1578 lux ind	TcdB GH inh
CN(C[C@H]1Cc2ccccc2CO1)C(=O)c1cc(C2CC2)on1	-11	.	.	.	.	.
CCCC(=O)Oc1ccc(C2NC(=O)c3ccccc3O2)cc1OC (stereo unspecified)	-16	60*	-7	-3	i	2
CC(=O)c1ccc(N2CCN(C(=O)COc3ccc4c(c3)CCC4)CC2)cc1	-8	18	3	-1	-3	2
CC(=O)N1CCC(CN2CCCC2)CC1	38*	.	.	.	.	.
Fc1ccc(F)c(C2=NNC(=Nc3ccccc3F)SC2)c1	38	2	4	4	0	1
C[C@@H]1CN([C@@H](C)CO)S(=O)(=O)c2ccc(C#Cc3ccncc3)cc2O[C@H]1CN(C)C(=O)C1CC1	.	.	.	.	.	11*
NC(=O)c1sc2nc(-c3ccco3)ccc2c1N	-9	-1	-29	1	32*	.
Cn1cc(C(CO)Cc2ccccc2)c2ccccc21 (stereo unspecified)	-2	.	3	.	-1	20*
Fc1ccccc1CSc1nnc(-c2cnccn2)n1Cc1ccco1	-8	31	6	0	-1	2
Cc1nnsc1C(=O)N1CCC(CNC(=O)c2cc(C3CC3)on2)CC1	-11	.	.	.	.	.
Cc1cc(C)cc(C(=O)Nc2ccc(-c3ccc4nnc(-c5ccccn5)n4n3)cc2)c1	67*	.	.	.	.	.
Cc1nc(-c2ccccc2F)sc1CNC(=O)C1CC1	-5	.	.	.	.	.
CN(C1CC1)S(=O)(=O)c1ccc(C(=O)Nc2nnc(Cc3cccs3)o2)cc1	74*	.	.	.	.	.
CN1CCc2c(sc3c2C(=O)NC(c2ccccn2)N3)C1 (stereo unspecified)	85*	-12	-22	0	0	.
CC1(C)Cc2cccc(OCCCS(=O)(=O)N3CCN(c4cccc(Cl)c4Cl)CC3)c2O1	8	.	.	.	.	.
CCN(CC)CCN(C(=O)c1ccc(S(=O)(=O)N(C)Cc2ccccc2)cc1)c1nc2c(C)cccc2s1	24	.	.	.	.	.
O=C1NCCN1C(=O)N(Cc1ccoc1)Cc1cccs1	-25	.	.	.	.	.
O=C(Nc1nc(-c2ccccn2)cs1)c1ccc(F)cc1	107*	.	.	.	.	.
O=C(N[C@H](c1cccnc1)C1CCOCC1)c1cc(C2CC2)on1	-10	.	.	.	.	.
Cn1c(=O)c2sccc2n2c(CCCC(=O)NCc3ccc(F)cc3)nnc12	-14	60*	5	0	0	2
CCOc1ccc(C(=O)NN=Cc2cccc3cccnc23)cc1	89*	.	.	.	.	.
COc1ccccc1OCC(=O)N1CCN(CC(O)C2CC2)CC1 (stereo unspecified)	3	.	.	.	.	.
CCOC(=O)[C@]12CCCC=C1N(CCc1ccc(OC)c(OC)c1)C(=O)[C@H](CC(=O)NCc1ccccc1)C2	.	.	6	.	.	1
CCCCn1c(=O)c(C(=O)NC(C)c2ccccc2)c(O)c2ccccc21 (stereo unspecified)	2	-23	-2	2	i	1
O=C(NCCN1CCOCC1)c1ccc2ccccc2c1	3	28	4	2	0	.
SMILES	PriA SSB inh	VHR inh abs	CCHF vOTU inh	3CLpro inhibitor	BH1578 lux ind	TcdB GH inh
CC1CCCC(NC(=O)COC(=O)c2ccccc2[N+](=O)[O-])C1C (stereo unspecified)	10	11	0	-2	-1	.
CCOC(=O)N1CCC(N(CCN(C)C)C(=S)Nc2ccc(OCC)cc2)CC1	.	54*	-11	0	.	1
CCCCc1nnc(-c2cc3ccccc3n2CC(=O)NCc2ccccc2Cl)o1	-5	.	.	.	.	.
O=[N+]([O-])c1cccc(CNc2ccc3c(c2)CCC3)c1	69*	21	-5	3	0	.
CC(=O)N(C)C[C@H]1Oc2cc(/C=C/c3ccccc3)ccc2S(=O)(=O)N([C@H](C)CO)C[C@H]1C	.	.	.	.	.	1
C=CCn1cc(C=NNc2nc3ccccc3[nH]2)c2ccccc21	61*	.	.	.	.	.
CC(C)C(=O)c1cc2c(cc1NC(=O)c1cccs1)OCCO2	-21	53*	-7	3	3	.
CCCN1CCCc2cc(CCNC(=O)C(=O)Nc3cc(Cl)ccc3C)ccc21	21	.	.	.	.	.
COc1ccc(Br)c(CN2N=NC3C(=O)N(c4ccc(Cl)cc4)C(=O)C32)c1 (stereo unspecified)	2	.	.	.	.	.
CC(=O)c1cccc(NC(=O)CSc2ccc(-c3ccccn3)nn2)c1	48*!	19	9	-1	0	3
CCCCCNC(=O)CCCCn1c(=O)[nH]c2cc(OCC)c(OCC)cc2c1=O	-21	51*	-12	-6	-3	.
COc1ccc(C2(C)NN=C3Sc4ccccc4N32)cc1 (stereo unspecified)	41*	.	.	.	.	.
Cc1cc(C)c2sc(N(CCN(C)C)C(=O)c3ccc4ccccc4c3)nc2c1	43*!	11	-12	-10	-7	-9
Cc1ccc(-c2csc3ncnc(Nc4ccc(Cl)c(C(F)(F)F)c4)c23)cc1	-2	.	.	.	.	.
COc1ccc(C(=O)Nc2cc(C)nn2-c2nc3c(cnn3-c3ccc(F)cc3)c(=O)[nH]2)cc1OC	53*	.	.	.	.	.
O=C(Nc1nc2c(s1)CCc1ccccc1-2)c1ccc(Br)cc1	9	.	.	.	.	.
Cc1ccc(C2=NS(=O)(=O)N(C)C(C(=O)NC(C)c3ccccc3)=C2)cc1 (stereo unspecified)	9	33	7	-1	2	2
Cc1nc(-c2ccccc2NC(=O)c2ccc(Cn3ccnc3)cc2)cs1	14	.	.	.	.	.
Cc1ccc(S(=O)(=O)N=C(Nc2nc(C)cs2)c2ccccc2)cc1	-4	.	.	.	.	.
O=Nc1c(O)n(Cc2ccc(Cl)c(Cl)c2)c2ccccc12	7	15	1	2	.	.
CN(C)c1ccc(C=NN2C(=S)SC(C)(C)C2N(O)C(=O)Nc2ccc([N+](=O)[O-])cc2)cc1 (stereo unspecified)	45*	.	.	.	.	.
COc1ccc(C)cc1NC(=O)CSc1ccccn1	56*	.	.	.	.	.
CCN(CC)CCC(c1ccc(N(C)C)cc1)c1c(OC)cc(OC)c2c(-c3ccccc3)cc(=O)oc12 (stereo unspecified)	87*	7	9	.	-1	-5
O=c1[nH]c2ccc(S(=O)(=O)N3CCCCC3)cc2o1	0	4	0	0	i	0
COC(=O)c1ccc(C)c(-n2c(N)c(C(=O)Nc3ccccc3C)sc2=S)c1	39*	.	.	.	.	.
COc1ccc(-c2nc(N3CCCCC3)c3ccccc3n2)cc1	-41	.	.	.	.	.

High-throughput results: PubChem, several laboratories
